# Reference: the supplement of paper PMC10338343
# ± gives the standard deviation.
# System: MILI (PIWIL2) piRISC loaded with L1MC piRNA (26 nt)
# Assay: pre-steady-state target cleavage rate (min^-1); guide: L1MC piRNA 5'p-UAACUAAAUACUAUGCAAGCUGUAGG; MIWI and MILI are mouse PIWI proteins and EfPiwi is from a freshwater sponge; tags in brackets are library labels; higher = faster piRNA-guided slicing of the target
# Conditions: auxiliary factor: 500 nM mouse GTSF1
# Procedure, shortened: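 Using HEPES–potassium acetate buffer at 33 °C, 1 nM active affinity-purified piRISC with a single synthetic guide was mixed with 0.1 nM transcribed, DNA-blocked target RNA library for 0–8 or 0–960 min, with or without 500 nM GTSF1 partner protein. Uncleaved targets were sequenced and normalised to depth and to weakly complementary targets, and three trials were pooled with k3 capped at 0.0001 min^-1. A burst-and-steady-state fit gave the pre-steady-state cleavage rate.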
row,Sequence,pre-steady-state target cleavage rate
1,UCCUGGAUGUCCUAGCAUAGUAUUUUGUUA,0.0105 ± 0.0061
2,UCCUGGAUCAGCUUGCAUAGUAUAAUCAAA,0.0782 ± 0.019
3,UCCUGGAUGUCCUUCCUUAGUAUUUAGUUA,0.00908 ± 0.0046
4,UCCUGGAUCUCGUUGCAUAGUAUUUACAAA,0.0638 ± 0.014
5,UCCUGGUAGAGCUUGCAUACUAUUUAGUUA,0.0467 ± 0.011
6,UCCUGGAUGUGCUUGCAUUGAAUUUAGUUA,0.00465 ± 0.0038
7,UCCUGGAUGUCGAUGCAAUAGUAUUUAGUUA,0.00497 ± 0.0023
8,UCCUGGAUGUCCUUGCAUAGUUUUUACUUA,0.00658 ± 0.0044
9,UCCUGGAUGUCGAUGGAUAGUAUUUAGUAA,0.00684 ± 0.0036
10,UCCUGGAUCAGCUUGCAAUGUAUUUAGAAA,0.0496 ± 0.013
11,UCCUGGUACUGCUUGCAUAGUAUUUACUUA,0.0201 ± 0.0085
12,UCCUGGAUGUCGUUGCAAAGUAUUUUGUUA,0.0092 ± 0.0056
13,UCCUGGAUGUCCUUGCAUAGUAUAUAGUAA,0.0276 ± 0.01
14,UCCUGGAUGUCGAACGUAUCUAUAAUGUUA,< 0.0001
15,UCCUGGUACACCUUGCAUACUAUUUAGUUA,0.228 ± 0.072
16,UCCUGGAUCAGCUAGCAUAGUAUUUACAAA,0.127 ± 0.023
17,UCCUGGAUGUCGAACCAUUGUAUAUAGUUA,< 0.0001
18,UCCUGGAUGACGAUGCAUAGUAUUUAGUAA,0.128 ± 0.016

row,Sequence,pre-steady-state target cleavage rate
1,UCCUGGAUGAGCUUGCAAAGUAUUUAGAAA,0.0447 ± 0.013
2,UCCUGGAUGAGCAUCCAUAGUAUUUAGUUA,0.231 ± 0.059
3,UCCUGGAUGUCGAAGCGUAGUAUUUAGUUA,0.00313 ± 0.0025
4,UCCUGGAUGUCGUUGCUUAGUAUUUAGAUA,0.0162 ± 0.0057
5,UCCUGGAUCUGCUUGCAUAGAAUUUAGUUA,0.0261 ± 0.0069
6,UCCUCCUACAGCUUGCAUAGUUUUUAGAAA,0.0703 ± 0.019
7,UCCUGGAUCAGCUUGCAUAGUUAUUAGUAA,0.00826 ± 0.0047
8,UCCUCCUACAGCUUCCAUAGUUUUUAGUUA,0.0195 ± 0.0081
9,UCCUCCUACAGCUUGCAAUGUAUUUAGUAA,0.0921 ± 0.012
10,UCCUGGUACAGCUUGCAAAGUAUUUACUUA,0.0515 ± 0.015
11,UCCUGGAUGAGCAAGCAUAGUAUUUACAAA,0.0174 ± 0.0067
12,UCCUGGAACAGCUUGCAUAGUUUUAGUUA,0.0123 ± 0.0053
13,UCCUGGAUCAGCUUGCAUAGUAAAUACAAA,0.0497 ± 0.016
14,UCCUCCUACAGCUUGCAUAGAUAUUAGUAA,0.015 ± 0.007
15,UCCUGGAUGUCGAUGCAUAGUAUAAAGUUA,0.0643 ± 0.016
16,UCCUGGAUGUCCUUGCAUAGUAUUAAGUAA,0.0433 ± 0.013
17,UCCUGGAUGUCCUUGCAUACUAUUUAGUAA,0.0148 ± 0.0062
18,UCCUGGAUGAGCUUGCAUACUAUUUUGUUA,0.0073 ± 0.005
